Assay results: PMC7862700, “An all-to-all approach to the identification of sequence-specific readers for epigenetic DNA modifications on cytosine”

Experiments:
Assay in all cases: DAPPL (digital affinity profiling via proximity ligation, sequencing); 10 mM Tris-HCl pH 7.5, 50 mM NaCl, 1 mM DTT, 4% glycerol, room temperature, 30 min; GST-TFs on glutathione beads, 16-mer random dsDNA library, 0.1% formaldehyde crosslink after washing; high values mean tight binding
Details in all cases: protein: recombinant; tags: N-terminal GST; dsDNA, one strand shown
[1] = target: T1, FLI1 (Homo sapiens, UniProt Q01543 1-452)
T1 sequence: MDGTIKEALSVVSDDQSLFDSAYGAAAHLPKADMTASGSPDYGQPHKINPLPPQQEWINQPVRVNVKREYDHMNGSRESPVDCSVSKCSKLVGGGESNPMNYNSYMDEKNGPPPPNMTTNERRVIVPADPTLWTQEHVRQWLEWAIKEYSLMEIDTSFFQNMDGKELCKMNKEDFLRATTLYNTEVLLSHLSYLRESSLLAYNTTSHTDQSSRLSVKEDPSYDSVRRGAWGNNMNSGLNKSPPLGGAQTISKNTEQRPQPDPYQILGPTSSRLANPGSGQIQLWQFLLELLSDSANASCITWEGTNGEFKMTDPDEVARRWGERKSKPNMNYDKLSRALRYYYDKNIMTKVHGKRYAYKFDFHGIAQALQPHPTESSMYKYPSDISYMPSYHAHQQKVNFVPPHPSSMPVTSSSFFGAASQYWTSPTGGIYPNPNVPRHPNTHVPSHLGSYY
How it was run: (§1)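 GST fusions of human transcription factors were expressed in yeast and captured with glutathione beads. Once given DNA barcodes and pooled alongside a tag-only sample, they were incubated for 30 min at room temperature with 200 nmole of a random double-stranded 16-mer DNA library in Tris/NaCl/DTT/glycerol buffer, then washed, crosslinked (0.1% formaldehyde), proximity-ligated, PCR-amplified and sequenced on an Illumina NextSeq500. The binding signal of each hexamer is its read frequency for a factor divided by its frequency for the tag-only sample.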

[2] = target: T2, ELK1 (Homo sapiens, UniProt P19419 1-428)
T2 sequence: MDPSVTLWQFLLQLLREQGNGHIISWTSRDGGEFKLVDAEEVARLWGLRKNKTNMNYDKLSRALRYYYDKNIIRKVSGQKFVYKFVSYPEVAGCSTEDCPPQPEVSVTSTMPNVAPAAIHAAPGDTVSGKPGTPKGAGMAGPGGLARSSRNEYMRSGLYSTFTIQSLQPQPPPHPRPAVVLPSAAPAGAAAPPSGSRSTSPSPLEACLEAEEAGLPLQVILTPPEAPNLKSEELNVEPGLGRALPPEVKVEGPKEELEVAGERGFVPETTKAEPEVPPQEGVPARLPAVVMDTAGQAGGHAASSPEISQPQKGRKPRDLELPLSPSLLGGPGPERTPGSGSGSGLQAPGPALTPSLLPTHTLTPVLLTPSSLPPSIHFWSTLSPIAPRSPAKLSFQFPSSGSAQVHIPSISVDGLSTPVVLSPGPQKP
How it was run: as §1

[3] = target: T3, GABPA (Homo sapiens, UniProt Q06546 1-454)
T3 sequence: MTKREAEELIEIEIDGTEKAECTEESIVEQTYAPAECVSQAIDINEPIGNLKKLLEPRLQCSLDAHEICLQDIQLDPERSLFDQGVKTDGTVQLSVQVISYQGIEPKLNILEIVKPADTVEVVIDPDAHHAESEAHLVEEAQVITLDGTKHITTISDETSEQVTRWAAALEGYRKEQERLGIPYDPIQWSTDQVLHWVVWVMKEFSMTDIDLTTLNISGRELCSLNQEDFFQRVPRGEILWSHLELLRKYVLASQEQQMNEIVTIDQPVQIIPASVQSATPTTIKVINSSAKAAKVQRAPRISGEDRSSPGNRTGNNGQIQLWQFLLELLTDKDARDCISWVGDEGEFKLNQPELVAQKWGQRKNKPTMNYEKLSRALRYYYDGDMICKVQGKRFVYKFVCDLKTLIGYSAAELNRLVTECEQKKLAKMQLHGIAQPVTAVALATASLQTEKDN
How it was run: as §1

[4] = target: T4, ERG (Homo sapiens, UniProt P11308 1-479)
T4 sequence: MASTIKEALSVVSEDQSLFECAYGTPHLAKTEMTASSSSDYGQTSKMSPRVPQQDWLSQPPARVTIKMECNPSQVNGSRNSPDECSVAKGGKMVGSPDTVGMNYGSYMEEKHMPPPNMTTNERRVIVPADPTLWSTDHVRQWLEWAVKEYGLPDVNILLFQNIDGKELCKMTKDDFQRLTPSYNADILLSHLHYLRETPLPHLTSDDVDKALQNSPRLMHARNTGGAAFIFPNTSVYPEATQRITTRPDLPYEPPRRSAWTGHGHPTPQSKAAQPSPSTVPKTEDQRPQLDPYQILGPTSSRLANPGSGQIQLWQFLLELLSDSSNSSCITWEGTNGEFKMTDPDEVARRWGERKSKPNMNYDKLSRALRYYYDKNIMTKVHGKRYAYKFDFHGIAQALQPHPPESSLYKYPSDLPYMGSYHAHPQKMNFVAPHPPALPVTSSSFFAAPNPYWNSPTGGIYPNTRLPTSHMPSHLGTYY
How it was run: as §1

[5] = target: ELF1 (Homo sapiens, UniProt P32519 1-619)
How it was run: as §1

[6] = target: T5, EHF (Homo sapiens, UniProt Q9NZC4 1-300)
T5 sequence: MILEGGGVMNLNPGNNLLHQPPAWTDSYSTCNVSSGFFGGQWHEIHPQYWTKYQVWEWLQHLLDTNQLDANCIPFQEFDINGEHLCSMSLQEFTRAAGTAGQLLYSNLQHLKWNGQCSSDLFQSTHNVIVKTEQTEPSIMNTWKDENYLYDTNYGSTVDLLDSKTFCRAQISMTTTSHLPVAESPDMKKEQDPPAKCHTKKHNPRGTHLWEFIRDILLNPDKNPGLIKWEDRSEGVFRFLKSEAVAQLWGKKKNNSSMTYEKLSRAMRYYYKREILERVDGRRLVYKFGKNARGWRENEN
How it was run: as §1

[7] = target: SPI1 (Homo sapiens, UniProt P17947 1-270)
How it was run: as §1

[8] = target: SPIB (Homo sapiens, UniProt Q01892 1-262)
How it was run: as §1

[9] = target: T6, ELK3 (Homo sapiens, UniProt P41970 1-407)
T6 sequence: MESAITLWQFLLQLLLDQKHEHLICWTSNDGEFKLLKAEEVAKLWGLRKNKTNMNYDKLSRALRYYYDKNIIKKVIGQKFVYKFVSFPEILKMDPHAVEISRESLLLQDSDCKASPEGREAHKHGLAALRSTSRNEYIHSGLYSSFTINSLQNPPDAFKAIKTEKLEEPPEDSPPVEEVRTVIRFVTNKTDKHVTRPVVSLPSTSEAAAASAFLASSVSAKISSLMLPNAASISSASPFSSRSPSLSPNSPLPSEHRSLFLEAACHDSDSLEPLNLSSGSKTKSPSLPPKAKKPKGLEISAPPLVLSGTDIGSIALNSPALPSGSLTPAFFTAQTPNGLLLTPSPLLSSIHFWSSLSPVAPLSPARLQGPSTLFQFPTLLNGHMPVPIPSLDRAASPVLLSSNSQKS
How it was run: as §1

SPIB, sequence (Q01892 whole entry): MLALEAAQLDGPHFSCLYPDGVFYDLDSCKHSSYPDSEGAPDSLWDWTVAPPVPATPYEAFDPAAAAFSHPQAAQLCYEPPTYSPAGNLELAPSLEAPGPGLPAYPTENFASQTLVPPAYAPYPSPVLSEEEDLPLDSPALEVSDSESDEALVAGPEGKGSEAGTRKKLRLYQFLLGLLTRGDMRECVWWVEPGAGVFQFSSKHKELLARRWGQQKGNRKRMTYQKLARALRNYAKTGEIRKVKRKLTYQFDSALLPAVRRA
ELF1, sequence (P32519 whole entry): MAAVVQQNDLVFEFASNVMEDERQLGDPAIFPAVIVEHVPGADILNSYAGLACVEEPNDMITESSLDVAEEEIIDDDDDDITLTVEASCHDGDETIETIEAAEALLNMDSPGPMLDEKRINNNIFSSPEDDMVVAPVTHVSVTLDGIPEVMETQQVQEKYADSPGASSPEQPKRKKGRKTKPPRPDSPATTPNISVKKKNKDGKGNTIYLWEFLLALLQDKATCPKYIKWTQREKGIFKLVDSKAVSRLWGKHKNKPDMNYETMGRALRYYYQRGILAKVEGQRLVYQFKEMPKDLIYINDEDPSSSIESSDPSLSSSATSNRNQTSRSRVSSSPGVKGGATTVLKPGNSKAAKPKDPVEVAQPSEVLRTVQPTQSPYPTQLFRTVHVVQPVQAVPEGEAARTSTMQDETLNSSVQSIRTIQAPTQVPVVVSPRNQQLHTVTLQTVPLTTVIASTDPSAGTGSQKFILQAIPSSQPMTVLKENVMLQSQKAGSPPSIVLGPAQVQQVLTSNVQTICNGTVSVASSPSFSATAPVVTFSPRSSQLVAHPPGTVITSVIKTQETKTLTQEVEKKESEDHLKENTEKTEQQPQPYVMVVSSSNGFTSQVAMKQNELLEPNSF

Row | Sequence | binding signal [1] | binding signal [2] | binding signal [3] | binding signal [4] | binding signal [5] | binding signal [6] | binding signal [7] | binding signal [8] | binding signal [9]
1 | TATTAA | 1.17 fold enrichment (6-mer frequency, TF over GST control) | 1.13 fold enrichment (6-mer frequency, TF over GST control) | 1.16 fold enrichment (6-mer frequency, TF over GST control) | 1.12 fold enrichment (6-mer frequency, TF over GST control) | 1.22 fold enrichment (6-mer frequency, TF over GST control) | 1.09 fold enrichment (6-mer frequency, TF over GST control) | 1.06 fold enrichment (6-mer frequency, TF over GST control) | 1.23 fold enrichment (6-mer frequency, TF over GST control) | 1.2 fold enrichment (6-mer frequency, TF over GST control)
2 | AAGTCC | 1.21 fold enrichment (6-mer frequency, TF over GST control) | 1.31 fold enrichment (6-mer frequency, TF over GST control) | 1.18 fold enrichment (6-mer frequency, TF over GST control) | 1.35 fold enrichment (6-mer frequency, TF over GST control) | 1.23 fold enrichment (6-mer frequency, TF over GST control) | 1.27 fold enrichment (6-mer frequency, TF over GST control) | 1.36 fold enrichment (6-mer frequency, TF over GST control) | 1.28 fold enrichment (6-mer frequency, TF over GST control) | 1.27 fold enrichment (6-mer frequency, TF over GST control)
3 | TCCTAG | 1.23 fold enrichment (6-mer frequency, TF over GST control) | 1.11 fold enrichment (6-mer frequency, TF over GST control) | 1.24 fold enrichment (6-mer frequency, TF over GST control) | 1.17 fold enrichment (6-mer frequency, TF over GST control) | 1.31 fold enrichment (6-mer frequency, TF over GST control) | 1.22 fold enrichment (6-mer frequency, TF over GST control) | 1.12 fold enrichment (6-mer frequency, TF over GST control) | 1.41 fold enrichment (6-mer frequency, TF over GST control) | 1.2 fold enrichment (6-mer frequency, TF over GST control)
4 | CTTGGA | 1.28 fold enrichment (6-mer frequency, TF over GST control) | 1.15 fold enrichment (6-mer frequency, TF over GST control) | 1.16 fold enrichment (6-mer frequency, TF over GST control) | 1.17 fold enrichment (6-mer frequency, TF over GST control) | 1.27 fold enrichment (6-mer frequency, TF over GST control) | 1.13 fold enrichment (6-mer frequency, TF over GST control) | 1.14 fold enrichment (6-mer frequency, TF over GST control) | 1.2 fold enrichment (6-mer frequency, TF over GST control) | 1.17 fold enrichment (6-mer frequency, TF over GST control)
5 | TTCGCT | 1.19 fold enrichment (6-mer frequency, TF over GST control) | 1.17 fold enrichment (6-mer frequency, TF over GST control) | 1.32 fold enrichment (6-mer frequency, TF over GST control) | 1.28 fold enrichment (6-mer frequency, TF over GST control) | 1.18 fold enrichment (6-mer frequency, TF over GST control) | 1.07 fold enrichment (6-mer frequency, TF over GST control) | 1.16 fold enrichment (6-mer frequency, TF over GST control) | 1.47 fold enrichment (6-mer frequency, TF over GST control) | 1.45 fold enrichment (6-mer frequency, TF over GST control)
6 | TCCCTC | 1.58 fold enrichment (6-mer frequency, TF over GST control) | 1.6 fold enrichment (6-mer frequency, TF over GST control) | 1.47 fold enrichment (6-mer frequency, TF over GST control) | 1.45 fold enrichment (6-mer frequency, TF over GST control) | 1.51 fold enrichment (6-mer frequency, TF over GST control) | 1.48 fold enrichment (6-mer frequency, TF over GST control) | 1.5 fold enrichment (6-mer frequency, TF over GST control) | 1.58 fold enrichment (6-mer frequency, TF over GST control) | 1.47 fold enrichment (6-mer frequency, TF over GST control)
7 | ACTTCA | 1.43 fold enrichment (6-mer frequency, TF over GST control) | 1.41 fold enrichment (6-mer frequency, TF over GST control) | 1.45 fold enrichment (6-mer frequency, TF over GST control) | 1.4 fold enrichment (6-mer frequency, TF over GST control) | 1.42 fold enrichment (6-mer frequency, TF over GST control) | 1.35 fold enrichment (6-mer frequency, TF over GST control) | 1.45 fold enrichment (6-mer frequency, TF over GST control) | 1.47 fold enrichment (6-mer frequency, TF over GST control) | 1.44 fold enrichment (6-mer frequency, TF over GST control)
